Data taken from PubChem BioAssay (NCI).
About 83,000 compounds went through this panel and 20% of them were active in at least one assay; those are over-represented in the sample as a whole.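 Activity criterion: percent growth below 10, measured after cells in 96-well plates were exposed to a single compound concentration for 48 hours.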 Active and inactive are the calls of the source.

Tests used:
Assay in all cases: NCI-60 one-dose screen, 48 h (100 = growth as untreated, 0 = no growth, -100 = all killed)
Settings in all cases: 10 µM unless noted
SK-MEL-2 melanoma = system: SK-MEL-2 melanoma
EKVX NSCLC = system: EKVX NSCLC
SN12C renal = system: SN12C renal
UO-31 renal = system: UO-31 renal
TK-10 renal = system: TK-10 renal
ACHN renal = system: ACHN renal
CAKI-1 renal = system: CAKI-1 renal
A498 renal = system: A498 renal
CCRF-CEM leukemia = system: CCRF-CEM leukemia
MOLT-4 leukemia = system: MOLT-4 leukemia
SR leukemia = system: SR leukemia
RPMI-8226 leukemia = system: RPMI-8226 leukemia
OVCAR-8 ovarian = system: OVCAR-8 ovarian
OVCAR-5 ovarian = system: OVCAR-5 ovarian
OVCAR-4 ovarian = system: OVCAR-4 ovarian
SK-OV-3 ovarian = system: SK-OV-3 ovarian
IGROV1 ovarian = system: IGROV1 ovarian
OVCAR-3 ovarian = system: OVCAR-3 ovarian
HS 578T breast = system: HS 578T breast
NCI/ADR-RES ovarian = system: NCI/ADR-RES ovarian

Measured: growth

CCOC(=O)c1ccc(-c2ccc3cc(OC)ccc3c2)nc1C
inactive: SK-MEL-2 melanoma 102% | EKVX NSCLC 99.4% | SN12C renal 101% | UO-31 renal 93.9% | TK-10 renal 84.3% | ACHN renal 96.8% | CAKI-1 renal 114% | A498 renal 99.8% | CCRF-CEM leukemia 95.3% | MOLT-4 leukemia 78% | SR leukemia 78.3% | RPMI-8226 leukemia 105% | OVCAR-8 ovarian 107% | OVCAR-5 ovarian 95.4% | OVCAR-4 ovarian 112% | SK-OV-3 ovarian 98.6% | IGROV1 ovarian 102% | OVCAR-3 ovarian 106% | HS 578T breast 120% | NCI/ADR-RES ovarian 108%

CCCCCCCCN(CCCCCCCC)C(=N)c1ccnc2ccccc12
active: SK-MEL-2 melanoma -44.2% | EKVX NSCLC -63.4% | SN12C renal -57.8% | UO-31 renal -89.1% | TK-10 renal -16.4% | ACHN renal -89.3% | CAKI-1 renal -86.1% | A498 renal -95.7% | CCRF-CEM leukemia -42.2% | MOLT-4 leukemia -41.4% | SR leukemia -56.6% | RPMI-8226 leukemia -47.7% | OVCAR-8 ovarian -66.1% | OVCAR-5 ovarian -57.2% | OVCAR-4 ovarian -67.1% | SK-OV-3 ovarian -27.8% | IGROV1 ovarian -66.5% | OVCAR-3 ovarian -93% | HS 578T breast -32% | NCI/ADR-RES ovarian -72.5%

CC1(C)N=C(N)N=C(N)N1c1cccc(CN)c1
inactive: SK-MEL-2 melanoma 99.8% | EKVX NSCLC 83.9% | SN12C renal 91.3% | UO-31 renal 66.8% | TK-10 renal 101% | ACHN renal 100% | CAKI-1 renal 89.2% | A498 renal 98% | CCRF-CEM leukemia 96.5% | MOLT-4 leukemia 95.1% | SR leukemia 105% | RPMI-8226 leukemia 99.9% | OVCAR-8 ovarian 93.3% | OVCAR-5 ovarian 89.2% | OVCAR-4 ovarian 93.8% | SK-OV-3 ovarian 101% | IGROV1 ovarian 88.8% | OVCAR-3 ovarian 94.9% | HS 578T breast 95.6% | NCI/ADR-RES ovarian 96.4%

Cc1cccc(-c2cc(O)c(C(=O)N3CCOCC3)s2)c1
active: NCI/ADR-RES ovarian 6.7%
inactive: SK-MEL-2 melanoma 28.5% | EKVX NSCLC 58.6% | SN12C renal 49.1% | UO-31 renal 58.3% | TK-10 renal 61.7% | ACHN renal 60.6% | CAKI-1 renal 47.5% | A498 renal 26.7% | CCRF-CEM leukemia 35.5% | MOLT-4 leukemia 21.6% | SR leukemia 25.5% | RPMI-8226 leukemia 41.7% | OVCAR-8 ovarian 46% | OVCAR-5 ovarian 92.1% | OVCAR-4 ovarian 77.3% | SK-OV-3 ovarian 41.7% | IGROV1 ovarian 50% | OVCAR-3 ovarian 15% | HS 578T breast 53.8%

COc1ccc(N(C)c2nc(Cl)nc3cnn(C)c23)cc1
inactive: SK-MEL-2 melanoma 22.2% | EKVX NSCLC 46.1% | SN12C renal 27.8% | UO-31 renal 34% | TK-10 renal 50.9% | ACHN renal 23.9% | CAKI-1 renal 22.9% | CCRF-CEM leukemia 13% | MOLT-4 leukemia 14.9% | SR leukemia 13.2% | RPMI-8226 leukemia 28.2% | OVCAR-8 ovarian 12.6% | OVCAR-5 ovarian 33% | OVCAR-4 ovarian 48.2% | SK-OV-3 ovarian 10.6% | IGROV1 ovarian 23.7% | HS 578T breast 37.8%
active: A498 renal -9.16% | OVCAR-3 ovarian 4.74% | NCI/ADR-RES ovarian 2.72%

Cc1nc(Nc2ccc(NC(=S)Nc3ccccc3)cc2)c2ccccc2n1
inactive: SK-MEL-2 melanoma 111% | EKVX NSCLC 95.6% | SN12C renal 101% | UO-31 renal 85.7% | TK-10 renal 131% | ACHN renal 102% | CAKI-1 renal 91.3% | A498 renal 100% | CCRF-CEM leukemia 93.1% | MOLT-4 leukemia 85.6% | SR leukemia 80.5% | RPMI-8226 leukemia 98.6% | OVCAR-8 ovarian 101% | OVCAR-5 ovarian 110% | OVCAR-4 ovarian 121% | SK-OV-3 ovarian 107% | IGROV1 ovarian 99.8% | OVCAR-3 ovarian 118% | HS 578T breast 96% | NCI/ADR-RES ovarian 107%

CC(C)(O)c1cccc(F)c1
active: CCRF-CEM leukemia -41.6%
inactive: SK-MEL-2 melanoma 124% | EKVX NSCLC 92% | SN12C renal 94.7% | UO-31 renal 88.7% | TK-10 renal 109% | ACHN renal 99.1% | CAKI-1 renal 101% | A498 renal 97% | MOLT-4 leukemia 107% | SR leukemia 96.9% | RPMI-8226 leukemia 103% | OVCAR-8 ovarian 107% | OVCAR-5 ovarian 99.3% | OVCAR-4 ovarian 112% | SK-OV-3 ovarian 135% | IGROV1 ovarian 104% | OVCAR-3 ovarian 127% | HS 578T breast 103% | NCI/ADR-RES ovarian 102%

c1ccc(-c2oc3ccccc3c2-c2ccccc2)cc1
inactive: SK-MEL-2 melanoma 92.9% | EKVX NSCLC 96.6% | SN12C renal 92.2% | UO-31 renal 86.4% | TK-10 renal 110% | ACHN renal 97.3% | CAKI-1 renal 69.4% | A498 renal 89.9% | CCRF-CEM leukemia 86.1% | MOLT-4 leukemia 54.9% | SR leukemia 57.3% | RPMI-8226 leukemia 107% | OVCAR-8 ovarian 102% | OVCAR-5 ovarian 105% | OVCAR-4 ovarian 96.7% | SK-OV-3 ovarian 101% | IGROV1 ovarian 87.8% | OVCAR-3 ovarian 100% | HS 578T breast 110% | NCI/ADR-RES ovarian 110%

CNC1(C#N)CCN(Cc2ccccc2)CC1
inactive: SK-MEL-2 melanoma 93.2% | EKVX NSCLC 90.2% | SN12C renal 93.9% | UO-31 renal 80.9% | TK-10 renal 272% | ACHN renal 101% | CAKI-1 renal 72.7% | A498 renal 110% | CCRF-CEM leukemia 108% | MOLT-4 leukemia 170% | SR leukemia 132% | RPMI-8226 leukemia 110% | OVCAR-8 ovarian 113% | OVCAR-5 ovarian 100% | OVCAR-4 ovarian 103% | SK-OV-3 ovarian 99.4% | IGROV1 ovarian 101% | OVCAR-3 ovarian 99.9% | HS 578T breast 104% | NCI/ADR-RES ovarian 103%

COc1ccc(-n2nnc(C(=O)NCCc3c[nH]c4ccc(F)cc34)c2C)cc1
inactive: SK-MEL-2 melanoma 91.6% | EKVX NSCLC 102% | SN12C renal 103% | UO-31 renal 83.5% | TK-10 renal 96.2% | ACHN renal 102% | CAKI-1 renal 91.7% | A498 renal 100% | CCRF-CEM leukemia 87.9% | MOLT-4 leukemia 87.9% | SR leukemia 82.1% | RPMI-8226 leukemia 93.3% | OVCAR-8 ovarian 98.6% | OVCAR-5 ovarian 101% | OVCAR-4 ovarian 107% | SK-OV-3 ovarian 89.8% | IGROV1 ovarian 107% | OVCAR-3 ovarian 103% | HS 578T breast 96.5% | NCI/ADR-RES ovarian 106%

CCCCCCNc1cc(C)nc2ccc(OC)cc12
inactive: SK-MEL-2 melanoma 73.7% | EKVX NSCLC 65.7% | SN12C renal 67.9% | UO-31 renal 40.4% | TK-10 renal 80.4% | ACHN renal 76.4% | CAKI-1 renal 70.9% | A498 renal 22% | CCRF-CEM leukemia 60.7% | MOLT-4 leukemia 50.4% | SR leukemia 23.2% | RPMI-8226 leukemia 34.4% | OVCAR-8 ovarian 65.3% | OVCAR-5 ovarian 64.4% | OVCAR-4 ovarian 55% | SK-OV-3 ovarian 73.8% | IGROV1 ovarian 55.5% | OVCAR-3 ovarian 65.8% | HS 578T breast 87% | NCI/ADR-RES ovarian 45.1%

Cc1cc(NS(=O)(=O)c2ccccc2)c(OS(=O)(=O)c2ccccc2)cc1C
inactive: SK-MEL-2 melanoma 118% | EKVX NSCLC 104% | SN12C renal 94% | UO-31 renal 73.6% | TK-10 renal 119% | ACHN renal 104% | CAKI-1 renal 109% | A498 renal 89.2% | CCRF-CEM leukemia 97.5% | MOLT-4 leukemia 88.5% | SR leukemia 94.6% | RPMI-8226 leukemia 84.1% | OVCAR-8 ovarian 95.1% | OVCAR-5 ovarian 114% | OVCAR-4 ovarian 106% | SK-OV-3 ovarian 108% | IGROV1 ovarian 122% | OVCAR-3 ovarian 110% | HS 578T breast 101% | NCI/ADR-RES ovarian 102%

CCCCCCNC(=O)c1cc(NCc2cc(O)ccc2O)ccc1O
active: CCRF-CEM leukemia 5.38% | SR leukemia 7.38% | RPMI-8226 leukemia -12.3%
inactive: SK-MEL-2 melanoma 95.5% | EKVX NSCLC 66.6% | SN12C renal 56.3% | UO-31 renal 34.4% | TK-10 renal 68.6% | ACHN renal 57.1% | CAKI-1 renal 56.3% | A498 renal 99% | MOLT-4 leukemia 12.5% | OVCAR-8 ovarian 30.9% | OVCAR-5 ovarian 77.5% | OVCAR-4 ovarian 66.5% | SK-OV-3 ovarian 74.5% | IGROV1 ovarian 70.7% | OVCAR-3 ovarian 27.4% | HS 578T breast 70.5% | NCI/ADR-RES ovarian 59.2%

CCN(CC)CCCNC(=O)c1ccc(N)cc1
active: CCRF-CEM leukemia -34.9%
inactive: SK-MEL-2 melanoma 99% | EKVX NSCLC 104% | SN12C renal 103% | UO-31 renal 78.8% | TK-10 renal 97.8% | ACHN renal 97.3% | CAKI-1 renal 107% | A498 renal 66.3% | MOLT-4 leukemia 85.3% | SR leukemia 86.6% | RPMI-8226 leukemia 105% | OVCAR-8 ovarian 106% | OVCAR-5 ovarian 97.1% | OVCAR-4 ovarian 114% | SK-OV-3 ovarian 112% | IGROV1 ovarian 100% | OVCAR-3 ovarian 111% | HS 578T breast 99.2% | NCI/ADR-RES ovarian 102%

Cc1ccc(C)c2c1C(=O)OC2=O
active: MOLT-4 leukemia 3.4%
inactive: SK-MEL-2 melanoma 84.6% | EKVX NSCLC 105% | SN12C renal 97.9% | UO-31 renal 79.1% | TK-10 renal 102% | ACHN renal 98.8% | CAKI-1 renal 99.4% | A498 renal 101% | CCRF-CEM leukemia 102% | SR leukemia 10.4% | RPMI-8226 leukemia 109% | OVCAR-8 ovarian 106% | OVCAR-5 ovarian 90.6% | OVCAR-4 ovarian 109% | SK-OV-3 ovarian 95.2% | IGROV1 ovarian 92% | OVCAR-3 ovarian 115% | HS 578T breast 114% | NCI/ADR-RES ovarian 98.1%
